Results as given in ChEMBL document CHEMBL4513216, “Probing the Open Global Health Chemical Diversity Library for Multistage-Active Starting Points for Next-Generation Antimalarials” (ACS Infect Dis, 2020).
Out of some 65,000 compounds screened, about 2,100 (3.2%) showed an effect of 50% or more. The median lay at about -52%. This excerpt belongs to a sample that is enriched for strong results.

system: Plasmodium falciparum; test: Screen against P. falciparum Asexual Blood Stage (ABS), at 5uM; type: functional, Dd2; conditions: tested at 5 uM

Compared with `CN(C)c1cc2c(nn1)CCN(C(=O)c1ccc(-n3cccn3)nc1)C2`, `CN(C)Cc1ccnc(C2CCCN2Cc2ccc3ncccc3c2)n1` (stereo unspecified) is higher in INHIBITION: -129% for the first, 42% for the second.

First: CC(C)n1nc(CN2CCOCC2)c2c1CN(C(=O)c1ccno1)C2
Second: Cn1cc(CN2CCCN(C(=O)c3cc(Cl)cn3C)CC2)cn1
The INHIBITION of the first is lower: -44.4% for the first, -7.21% for the second.

First: Cc1ccc(C(=O)N2CC[C@@H]3[C@H]2CCC(=O)N3CCN(C)C)cn1
Second: CN(C)C(=O)CN1C(=O)C[C@@H]2[C@@H]1CCN2Cc1cccc(C#N)c1
The INHIBITION of the first is higher: -2.53% for the first, -63% for the second.

Compared with `CCc1cnc(NC(=O)NC2CCN(C)CC2)s1`, `CCc1cnc(C)nc1NCCN1CCC(O)CC1` is higher in INHIBITION: -80.8% for the first, -27.7% for the second.

Going from `CC1=N[C@@]2(CC[C@@H]3CN(C(=O)NCc4cccc(F)c4)C[C@@H]32)C(=O)N1` to `O=c1cc(CN2CCCCC2c2cccc(F)c2)[nH]c2ncnn12` (stereo unspecified), the INHIBITION rises from -94.6% to -27.8%.

Going from `CC(C(=O)Nc1ccccc1F)S(C)(=O)=O` (stereo unspecified) to `CC(O)CN1CCC(CNCc2ccccc2F)CC1` (stereo unspecified), the INHIBITION rises from -75.4% to -0.868%.

Compared with `Cc1nc(-c2ccc(Cl)cc2)n(CC(=O)NC(C)C)c(=O)c1CCO`, `Cc1ccc(-c2nc(CSCCC(=O)NC(N)=O)co2)cc1` is higher in INHIBITION: -186% for the first, -132% for the second.

Going from `Cc1cc(C)c(C(=O)NC(CN2CCCC2)c2ccccc2)c(=O)[nH]1` (stereo unspecified) to `O=C(NCCN1CCCC1)c1cc2c(s1)CCN2C(=O)c1ccccc1`, the INHIBITION rises from -88.9% to -40.6%.

Compared with `CCC(CN1CCCC1)NC(=O)Cc1c(C)[nH]c2cc(C)cc(C)c12` (stereo unspecified), `Cc1cc(C)c(CCNC(=O)CN2CCCN(C(N)=O)CC2)c(C)c1` is lower in INHIBITION: 61.6% for the first, -67.4% for the second.

Compared with `CC(=O)c1c(C)nn(CC(=O)N2CCCC2c2ccc(C(N)=O)s2)c1C` (stereo unspecified), `COCC(=O)N1CCCC1c1ccc(C(=O)NCCN2CCCCC2)s1` (stereo unspecified) is higher in INHIBITION: -149% for the first, -139% for the second.

Going from `CCN(CC)C(=O)CCc1nc(-c2cnn3c(C)cc(C)nc23)no1` to `CCc1noc(CN(CC)Cc2cc3ccc(F)cc3[nH]c2=O)n1`, the INHIBITION rises from -59.8% to -9.14%.

First: COC[C@H]1CCC[C@]12CN(CCc1ccccc1)CCO2
Second: O=C(NCCCN1CCOCC1)C(OC1CCCC1)c1ccccc1 (stereo unspecified)
The INHIBITION of the first is lower: -30.9% for the first, 53.1% for the second.

Going from `O=C1CC[C@H]2[C@H](CCN2S(=O)(=O)C2CC2)N1CCN1CCCC1` to `CN1CCN(CCNC(=O)C(OC2CCCC2)c2ccccc2)CC1` (stereo unspecified), the INHIBITION rises from -109% to 39.2%.

First: CC(C)[C@H](N)CC(=O)Nc1nc(-c2cnc(N3CCOCC3)nc2)cs1
Second: CN(C)CC(=O)N1CCC2(CC1)CN(c1ncccn1)CCO2
The INHIBITION of the first is lower: -62.3% for the first, 5.56% for the second.

First: Cc1ccsc1[C@@H]1CCN(C(=O)Cc2ccc(O)cc2)C[C@H]1O
Second: CN1C[C@H](c2ccccc2)[C@H]2CN(C(=O)Cc3ccc(O)cc3)CC[C@H]21
The INHIBITION of the first is lower: 11.1% for the first, 58% for the second.

Compared with `CN1C[C@H](c2ccccc2)[C@H]2CN(C(=O)Cc3cccc(O)c3)CC[C@H]21`, `Cn1cc(Cl)cc1C(=O)N1CCCN(Cc2ccccc2)CC1` is higher in INHIBITION: 48.1% for the first, 50.9% for the second.

Compared with `COC(=O)[C@@H]1CCCN1C(=O)c1cn(C/C=C/c2ccccc2)nn1`, `Cc1n[nH]c(C)c1C1COCCN1C(=O)c1ccccc1` (stereo unspecified) is lower in INHIBITION: -29.2% for the first, -119% for the second.

Compared with `CC(CCc1ccccc1)NC(=O)CNCCCN(C)C` (stereo unspecified), `CCN1CCOC(CNCc2ccccc2OCC(=O)N(C)C)C1` (stereo unspecified) is higher in INHIBITION: -20.5% for the first, -19.5% for the second.

First: N[C@@H]1c2ccccc2C2(CCN(c3cc(C(F)(F)F)ccn3)CC2)[C@H]1O
Second: CC(O)CN1CCC(CNCc2ccccc2C(F)(F)F)CC1 (stereo unspecified)
The INHIBITION of the first is lower: -15.6% for the first, 48.3% for the second.

First: COC1CCN(CCNc2ncc(Br)cc2C)CC1
Second: CC(=O)N1CCN(CCNc2ncc(Br)cc2C)CC1
The INHIBITION of the first is higher: 60.6% for the first, -22.7% for the second.

First: Cc1ccc(CN2CCn3cc(CN4CCN(C)CC4)nc3C2)cc1
Second: Cc1ccc(C(=O)N2CCN(Cc3cccs3)CC2)n1C
The INHIBITION of the first is lower: -112% for the first, -20.2% for the second.

First: O=C(NCCN1CCOCC1)C(OC1CCCC1)c1ccccc1 (stereo unspecified)
Second: CCC1CN(CC(=O)NCCN2CCCC2)c2ccccc2S1 (stereo unspecified)
The INHIBITION of the first is lower: -78% for the first, 63.8% for the second.

First: CN(C)CC(=O)N1CCC2(CCc3ccc(-c4ccncc4)cc32)CC1
Second: Cc1ccc2c(c1)CCC21CCN(C(=O)CN(C)C)CC1
The INHIBITION of the first is lower: -41.7% for the first, 50.7% for the second.

First: Cc1ccc2c(c1)CCC21CCN(C(=O)CO)CC1
Second: CN(C)C1CC2(CCN(C(=O)NC3CC3)CC2)c2ccccc21 (stereo unspecified)
The INHIBITION of the first is higher: -19.8% for the first, -42.2% for the second.

Compared with `CCCn1nc2c(cc1=O)CN(c1ncnc3ccsc13)CC2`, `CCOCC1CN(C(=O)c2cccs2)Cc2cnn(CC3CC3)c21` (stereo unspecified) is higher in INHIBITION: -43% for the first, 18.5% for the second.

Compared with `CSCc1noc(CNS(=O)(=O)c2cccc(C(=O)NC3CC3)c2)n1`, `CCc1noc(CN(CC)C(=O)C2CC(=O)N(Cc3ccncc3)C2)n1` (stereo unspecified) is lower in INHIBITION: -45.3% for the first, -125% for the second.

Going from `CC(C)n1cc(C(=O)NCCN(C)C)c2n[nH]c(=O)c-2c1` to `CC(C)c1nnc(NC(=O)NCc2cccnc2NCCN(C)C)s1`, the INHIBITION falls from -36.6% to -89.9%.

Going from `Cc1noc(C(C)C)c1C(=O)NCCCN1CCCC1` to `CNC(=O)C1CCN(CC(=O)Nc2cc(C(C)C)no2)CC1`, the INHIBITION falls from -39.2% to -141%.

First: CC(C)CC(NCc1cccs1)c1ccccn1 (stereo unspecified)
Second: CC(C)CC(NCc1ccsc1)c1ccccn1 (stereo unspecified)
The INHIBITION of the first is lower: -21.4% for the first, 60% for the second.

Compared with `CC(C)CC(NCc1cscn1)c1ccccn1` (stereo unspecified), `COCC(Nc1ncnc2c1CCNCC2)c1ccccn1` (stereo unspecified) is lower in INHIBITION: 32.3% for the first, -66.2% for the second.

Compared with `CC(C)OCCC(=O)NCC(O)c1c(F)cccc1F` (stereo unspecified), `CC(O)CN1CCC(CNCc2cccc(OC(C)C)c2)CC1` (stereo unspecified) is higher in INHIBITION: -37.7% for the first, 62.4% for the second.

First: Cc1nc(NC(=O)NCc2cccnc2NCCN(C)C)sc1C
Second: CN(C)CCNc1ncccc1CNC(=O)Nc1cc(F)cc(F)c1
The INHIBITION of the first is lower: -8.39% for the first, 55% for the second.

First: CC(O)CN1CCC(CNCc2cccc(C(N)=O)c2)CC1 (stereo unspecified)
Second: CC(O)CN1CCC(CNCc2cccc(C(=O)N(C)C)c2)CC1 (stereo unspecified)
The INHIBITION of the first is higher: -73.1% for the first, -81.9% for the second.

Compared with `CC(O)CN1CCC(CNCc2ccccc2OC(F)(F)F)CC1` (stereo unspecified), `Cc1ncccc1CNCC1CCN(CC(O)c2ccccc2)CC1` (stereo unspecified) is lower in INHIBITION: 67.7% for the first, 31.4% for the second.

Compared with `Cc1noc(C)c1CNCC1CCN(CC(O)c2ccccc2)CC1` (stereo unspecified), `Cc1ccc(CNCC2CCN(CC(O)c3ccccc3)CC2)o1` (stereo unspecified) is higher in INHIBITION: 43.4% for the first, 62.5% for the second.

Compared with `CCOCC(=O)NCC1CCN(Cc2ccsc2)CC1`, `CCOCC1CN(C(=O)c2cccn2C)Cc2cnn(CC3CC3)c21` (stereo unspecified) is higher in INHIBITION: -90.6% for the first, 57.8% for the second.

Compared with `COc1cc(CNc2cc(-c3nncn3C)ccn2)cc(OC)c1OC`, `COc1cc(-c2cc(NC3CCCC3)nc3[nH]ccc23)nc(N)n1` is higher in INHIBITION: -52.4% for the first, 62.5% for the second.

First: Cc1ccccc1-c1noc(CN2CCC(N3CCNC3=O)CC2)n1
Second: Cc1ccccc1OCC1CCCN(c2cc(N)nc(N)n2)C1 (stereo unspecified)
The INHIBITION of the first is lower: -80.6% for the first, 44.5% for the second.

Going from `CN1CCCC(CCCc2cccnc2)(C(N)=O)C1` (stereo unspecified) to `CCN1CCOC(CNCc2ccccc2OCc2cccnc2)C1` (stereo unspecified), the INHIBITION rises from -103% to 28.1%.

Compared with `COc1nccnc1-c1cc(NC2CCCC2)nc2[nH]ccc12`, `Nc1ccnc(-c2cc(NC3CCNCC3)nc3[nH]ccc23)c1` is lower in INHIBITION: 18.8% for the first, -29.8% for the second.

Compared with `CCN(Cc1noc(CC(C)C)n1)Cc1cc2ccc(F)cc2[nH]c1=O`, `CCN(Cc1nc(COC)no1)Cc1cc2ccc(F)cc2[nH]c1=O` is higher in INHIBITION: -109% for the first, 62.2% for the second.

Compared with `O=C(C[C@@H]1COC[C@H]2CN(CC3CCOCC3)C[C@@H]12)N1CCCCO1`, `CCOCC1CN(C(=O)c2cnccn2)Cc2cnn(CC3CC3)c21` (stereo unspecified) is lower in INHIBITION: -22.4% for the first, -127% for the second.

Going from `CC(O)CN1CCN(C(=O)c2cc3ccccc3n2C)CC1` (stereo unspecified) to `Cn1cc(Cl)cc1C(=O)N1CCN(Cc2cccs2)CC1`, the INHIBITION rises from -75.1% to 7.04%.

Compared with `CCC(C)(COc1ncccc1Cl)NCC(=O)NC1CCCCC1` (stereo unspecified), `CCN1CCOC(CNCc2ccccc2OCc2ccccn2)C1` (stereo unspecified) is higher in INHIBITION: -85.6% for the first, 7.77% for the second.

First: COc1ccccc1C(=O)N1CCOCC1c1c(C)n[nH]c1C (stereo unspecified)
Second: Cc1n[nH]c(C)c1C1COCCN1C(=O)c1cccc(F)c1F (stereo unspecified)
The INHIBITION of the first is higher: 57.5% for the first, 49.6% for the second.

Compared with `Cc1cnn(CCNCc2ccccc2OCc2ccccn2)c1`, `Cc1cnn(CCNCc2ccccc2OCc2ccncc2)c1` is lower in INHIBITION: 67% for the first, 40.5% for the second.

Compared with `CCN1CCOC(CNCc2ccccc2OCc2ccncc2)C1` (stereo unspecified), `CN1CCOC(CNCc2ccccc2OCc2ccccn2)C1` (stereo unspecified) is higher in INHIBITION: 55.3% for the first, 67.7% for the second.

Going from `Cc1cnn(CCNCc2ccc(OCc3ccccn3)cc2)c1` to `CN1CCOC(CNCc2ccc(OCc3ccccn3)cc2)C1` (stereo unspecified), the INHIBITION falls from -12.3% to -15.8%.

First: CNC(=O)c1nc(COc2ccc3c(c2)OCO3)no1
Second: CCOc1ccc(CSC(C)c2nc(C)no2)nc1 (stereo unspecified)
The INHIBITION of the first is higher: -139% for the first, -173% for the second.

Compared with `Cc1ccc(C)c(S(=O)(=O)NC(=O)c2ccc(C)[nH]c2=O)c1`, `Cc1ccc(N2CCC(Nc3ccc4nnc(C)n4n3)CC2)nc1` is higher in INHIBITION: -134% for the first, -89% for the second.

Compared with `O=S(=O)(c1cccs1)N1CC[C@@H](O)[C@@H]1Cc1ccncc1`, `Cc1ccc(C(=O)N2CCCN(Cc3cccs3)CC2)n1C` is higher in INHIBITION: -17% for the first, 55.6% for the second.

Going from `Cn1cc(Cl)cc1C(=O)N1CCCN(Cc2cccs2)CC1` to `COCCN1C[C@@H]2CN(c3ncc(F)cn3)C[C@@H]2C1=O`, the INHIBITION falls from -60.9% to -65.7%.

First: CSCC(CCO)NC(=O)Nc1cc(F)ccc1C (stereo unspecified)
Second: Fc1ccc(CNCc2nnc3n2CC(C(F)(F)F)CC3)c(F)c1 (stereo unspecified)
The INHIBITION of the first is lower: -130% for the first, -35% for the second.
